Measured values reported in PubChem BioAssay AID606 (Columbia University Molecular Screening Center, 2007).
Among all 52,000 compounds or so, fewer than 10 were called active.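 Rule for the calls: active = IC50 under 40 µM in the dose-response test; inactive = IC50 of 40 µM or more, or never dose-tested.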 Not all results are given here.

Each compound was assayed against Tyrosine-protein phosphatase non-receptor type 22 (Homo sapiens) (UniProt Q9Y2R2) (assay: LYP phosphatase inhibitors, primary screen, biochemical, DiFMUP fluorescence, recombinant catalytic domain, 10 µM (AID 606)). Conditions: at 10 µM, active compounds read high.
Sequence of Tyrosine-protein phosphatase non-receptor type 22 (Homo sapiens) (Q9Y2R2 whole entry, looked up, the tested form may be a part): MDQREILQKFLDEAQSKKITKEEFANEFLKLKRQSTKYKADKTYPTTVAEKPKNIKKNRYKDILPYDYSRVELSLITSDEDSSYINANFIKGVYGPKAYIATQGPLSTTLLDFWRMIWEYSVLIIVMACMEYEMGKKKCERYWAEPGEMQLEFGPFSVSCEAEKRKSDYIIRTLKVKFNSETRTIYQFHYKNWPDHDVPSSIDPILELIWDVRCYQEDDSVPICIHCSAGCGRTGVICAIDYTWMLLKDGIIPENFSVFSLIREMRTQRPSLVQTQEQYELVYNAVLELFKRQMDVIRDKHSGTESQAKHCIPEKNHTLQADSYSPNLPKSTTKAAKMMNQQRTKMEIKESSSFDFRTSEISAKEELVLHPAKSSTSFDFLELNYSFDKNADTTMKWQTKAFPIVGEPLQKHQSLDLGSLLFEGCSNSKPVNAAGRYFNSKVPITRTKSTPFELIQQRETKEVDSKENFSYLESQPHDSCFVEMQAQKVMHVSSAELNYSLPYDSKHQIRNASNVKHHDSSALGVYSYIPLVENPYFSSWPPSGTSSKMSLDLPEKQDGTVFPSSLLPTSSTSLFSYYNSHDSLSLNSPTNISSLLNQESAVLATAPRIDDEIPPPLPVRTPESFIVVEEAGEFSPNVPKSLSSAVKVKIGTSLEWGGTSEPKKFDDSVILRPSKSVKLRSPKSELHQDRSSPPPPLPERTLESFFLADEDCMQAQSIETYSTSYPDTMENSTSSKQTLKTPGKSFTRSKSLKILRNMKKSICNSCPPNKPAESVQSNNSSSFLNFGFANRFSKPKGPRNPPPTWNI

inhibition, inactive:
CC1CCCCN1CCNC(=O)Cn1nc(-c2ccccc2)ccc1=O (centres undefined) -5.86%
CCOC(=O)N1CCC(NC(=O)CCC(=O)N2CC(C)Oc3ccccc32)CC1 (centres undefined) 4.49%
COCCn1cc(C(=O)N2CCCC(C)C2)c2c3ccccc3n(C)c2c1=O (centres undefined) 8.11%
CCn1c(SCC(=O)Nc2ccc(C(C)=O)cc2)nc2ccccc21 9.9%
CC(C)C(NC(=O)C1CCCCC1)C(=O)Nc1ccc2c(c1)OCCO2 (centres undefined) 5.06%
Cc1cc(C)nc(N2CCN(c3ncnc4c3cnn4Cc3ccc(Cl)cc3Cl)CC2)n1 0.3%
Cc1c(C(=O)N2CCOCC2)oc2ccc(S(=O)(=O)N3CCCCCC3)cc12 1.73%
C=CCn1c(C)nc2c(c1=O)c1nc3ccccc3nc1n2-c1ccc(C)cc1 20.7%
Cc1ccc(C2CC(c3ccccc3C)n3nc(N)nc3N2)cc1 (centres undefined) 1.78%
O=C(c1ccccc1)c1coc2ccc(O)c(CN3CCOCC3)c12 4.43%
CCn1c(SCCC#N)nnc1-c1ccncc1 5.61%
COC(=O)C1C(=O)C2=C(CC1C)NC(C)=C(C(=O)OC(C)C)C2c1ccc(OC)c(O)c1 (centres undefined) 8.85%
CCOn1c(=O)c(-c2cc3ccccc3o2)[n+]([O-])c2ccccc21 7.2%
N#C/C(=C\c1ccc[nH]1)S(=O)(=O)c1ccccc1 1.07%
Cc1cccc(-c2noc(C3CCCCC3)n2)c1 15.8%
CCOc1ccc(C(=O)NCCCN(CC)CC)cc1 16.6%
CCC1CCCCN1C(=O)Cn1c(=O)oc2ccccc21 (centres undefined) -4.33%
Cc1ccc(NC(=O)N(Cc2cc3cc(C)cc(C)c3[nH]c2=O)CC2COCCO2)cc1 (centres undefined) 1.86%
CC(C)CN1C(=O)NC(NC(=O)c2cccs2)(C(F)(F)F)C1=O (centres undefined) -4.34%
CCOc1ccccc1N(C(=O)Cn1nnnc1-c1ccc(C)o1)C(CC)C(=O)NC(C)(C)C (centres undefined) 7.35%
O=C(NCc1ccccc1)N(Cc1nc2ccccc2c(=O)[nH]1)C1CCCC1 12.2%
Fc1ccccc1N1CCN(c2nc3ccccc3n3nnnc23)CC1 0.81%
CN(C(=O)COC(=O)c1nc(-c2ccccc2)n(-c2ccccc2)n1)C1CCS(=O)(=O)C1 (centres undefined) 23.8%
C=CCc1cccc(CNc2nc3ccccc3n2CC)c1O 8.31%
O=C(O)CCc1ccc(-c2ccccc2)n1NC(=O)c1ccco1 13.5%
CC1CN(C(=O)c2cc3c(=O)n4ccccc4nc3s2)CC(C)O1 (centres undefined) 14.8%
CC(C)CC(=O)NC1(C(F)(F)F)C(=O)Nc2c1c(=O)n(C)c(=O)n2C (centres undefined) 1.85%
COc1ccc(C)cc1NC(=O)CN1CCN(c2ccccc2F)CC1 9.06%
Cc1nn2c3c(cnc2c1-c1ccccc1)C(=O)CC(c1ccco1)C3 (centres undefined) 3.63%
COc1nc(C)nc2c1sc(=S)n2C -1.82%
Cn1c(=O)c2c(nc(N3CCOCC3)n2Cc2c(F)cccc2Cl)n(C)c1=O 4.34%
COC(=O)COC(=O)c1ccc(-n2nnnc2SC)cc1 10.7%
O=C(CCn1c(=O)oc2ccccc21)N1CCN(C(c2ccccc2)c2ccccc2)CC1 5.67%
O=C(Oc1ccc(OC(=O)c2ccncc2)cc1)c1ccncc1 8.57%
COCC(C)n1c(C)cc(C(=O)COC(=O)c2ccc3ncsc3c2)c1C (centres undefined) -12.6%
CCCn1cnc2cc(NCc3ccccn3)ccc21 6.61%
NC(=O)c1ccccc1NC(=O)CCCN1C(=O)CCC1=O 14.4%
CCN(CC)c1ccc(C(=O)OCC(=O)N2CCN(c3ccccc3)CC2)cc1 0.55%
COc1ccc(N(CC(=O)Nc2ccc(OC)c(Cl)c2)S(=O)(=O)c2c(C)noc2C)cc1 6.18%
CCOC(=O)C1CCN(C(=O)COc2ccc(N(C)S(=O)(=O)c3cccs3)cc2)CC1 4.68%
CC1(C)Cc2c(C#N)c(NCCCO)nc(-c3ccccc3)c2CO1 -2.42%
CSc1nc(-c2ccco2)nn1S(=O)(=O)c1ccccc1 -1.38%
CCN(CC)Cc1cc2ccccc2c2c1COC2 0.09%
c1ccc(CCNc2ncnc3c2nnn3Cc2ccccc2)cc1 -4.3%
COc1cccc(OC)c1OCC(O)CN1CCN(c2ccccc2)CC1 (centres undefined) 2.34%
CC#CCCCC(=O)Nc1cc(OC)nc(OC)n1 3%
CN1C(=O)C(C(=O)NC(C)(C)C)C2c3ccccc3OC13CCCCC23 (centres undefined) -15%
CC(C)N(Cc1nc(-c2ccccc2)no1)S(=O)(=O)c1ccccc1 1.55%
COc1cccc(NC(=O)c2ccc(CN3CCOCC3)cc2)c1 8.87%
Cc1nc2nc(-c3cccnc3)nn2c(C)c1Cl 14.4%
CCc1cc(C(=O)Nc2ccccc2)cs1 0.95%
CC(C)n1c(C(O)c2ccc3c(c2)OCO3)nc2ccccc21 (centres undefined) 5.85%
COc1cccc2cc(-c3cn4cccc(C)c4n3)c(=O)oc12 -3.29%
CCCn1c(CN2CCCCC2CC)nc2c1c(=O)n(C)c(=O)n2C (centres undefined) -4.26%
CC(=O)NC(CCS(C)(=O)=O)C(=O)Nc1ccccc1Cl (centres undefined) 1.63%
CS(=O)(=O)N(CC(=O)Nc1ccc2c(c1)OCCO2)c1ccc2c(c1)OCO2 23.4%
COc1ccc(N2CCN(C(=O)C(Cc3ccccc3)n3cccc3)CC2)cc1 (centres undefined) -12.6%
CCN(CC)C(c1ccc(F)cc1)c1nnnn1C1CCCCC1 (centres undefined) 3.34%
NC(=O)NC(=O)COC(=O)CCCc1c[nH]c2ccccc12 1.43%
Cc1noc(NS(=O)(=O)c2ccc(NC(=O)CSc3ncccn3)cc2)c1C 11.6%
COc1ccc(C(CNC(=O)c2cc(C)oc2C)N2CCOCC2)cc1 (centres undefined) 10.4%
CC(C)(C)NC(=O)CN(C(=O)c1ccc(CN2CCOCC2)o1)c1ccc2c(c1)OCCO2 -2.48%
N#CCCN(C(=O)c1ccco1)c1ccccc1 9.22%
Cc1ccc(NC(=O)c2ccc(S(=O)(=O)NCC3CCCO3)cc2)cc1 (centres undefined) 15.7%
O=C(CN1CCN(S(=O)(=O)c2ccc(Br)cc2)CC1)Nc1ccc2c(c1)OCO2 14.6%
O=C(NCC1CCCO1)[C@@H]1CSC2c3ccccc3C(=O)N21 (some centres undefined) -1.83%
O=C(CSc1nnc(-c2ccccn2)n1Cc1ccco1)c1ccc(-c2ccccc2)cc1 -10.3%
O=C(CCc1ccccc1)Nc1nnc(-c2cccs2)o1 -13%
COc1ccc(C(=O)N2CC(=O)N(CCc3ccccc3)C(=O)C2)cc1OC 9.04%
O=C(C1CCN(S(=O)(=O)N2CCOCC2)CC1)N1CCOCC1 2.43%
CC1CN(Cc2nc3c(c(=O)n(C)c(=O)n3C)n2CC(=O)c2ccccc2)CC(C)O1 (centres undefined) -0.17%
COc1ccc(-n2c(=O)[nH]cc(C(=O)N3CCCc4ccccc43)c2=O)cc1 2.14%
O=C(NCc1ccco1)C1CCN(S(=O)(=O)c2cccc3cccnc23)CC1 4.72%
CCCCn1c2c(c(=O)n(C)c1=O)C(c1ccc(OC)cc1)N1CCCCCC1=N2 (centres undefined) -3.4%
Cc1ccc(S(=O)(=O)NCCC(=O)NCc2ccccc2)cc1 7.96%
CC1CCc2sc3nc(NCc4ccco4)n4ncnc4c3c2C1 (centres undefined) 2.11%
C=CCn1c(NCCO)nc2sc3c(c2c1=O)CCC3 11.6%
OCCn1nc2c3ccccc3nc-2n(-c2ccccc2)c1=S 3.81%
O=C(Nc1c(C(=O)N2CCOCC2)cnn1-c1ccccc1)c1ccccc1 1.38%
COc1ccc2c(c1)C1(Nc3ccccc3-c3nc4ccccc4n31)C(=O)N2C (centres undefined) 7.56%
C1CCc2c(nnc3c2-c2nonc2CC3)C1 11.1%
CSc1nc2c(c(=O)n1Cc1ccccc1)SC(C)C2 (centres undefined) 0.73%
Cn1c(SCC(=O)N2CCCCC2)nnc1-c1ccc(S(=O)(=O)N2CCOCC2)cc1 13.4%
CC(C)(C)NC(=O)C(OC(=O)Cn1nnc(-c2ccc(F)cc2)n1)c1ccncc1 (centres undefined) 1.61%
O=C(c1cc2ccccn2n1)N1CCN(c2ccccn2)CC1 7.66%
CN1C(=O)C(O)(CC(=O)c2ccccn2)c2cc(Br)ccc21 (centres undefined) 4.59%
COc1cc2ccccc2cc1C(=O)Nc1ccccc1N1CCN(S(C)(=O)=O)CC1 6.41%
CC(=O)c1c(N2CCN(c3ccccc3)CC2)nc(=S)n(-c2ccccc2)c1C 3.4%
Cn1c(CCNC(=O)c2cccs2)nnc1SCC(=O)N1CCN(c2ccccc2)CC1 6.14%
CCN1C(=O)C(O)(CC(=O)c2cc(C)ccc2C)c2ccccc21 (centres undefined) 11.7%
CCOC(=O)c1cc2n(n1)C(C(F)(F)C(F)(F)F)CC(C)N2 (centres undefined) 15.7%
O=C(C1CCN(c2nnc(-n3cccc3)s2)CC1)N1CCN(c2cccc(C(F)(F)F)c2)CC1 -2.18%
NC(=O)CN(c1ccc(Cl)cc1)S(=O)(=O)c1ccccc1 -12.5%
COc1ccc(N(CC(=O)N2CCc3ccccc3C2)S(=O)(=O)c2c(C)nn(C)c2C)cc1 -0.55%
